Laboratory results: PubChem BioAssay (EPA / NIEHS)
Where “and” joins values, the source holds several entries; their conditions need not be identical. Equal values may be shown once. Records with an inconclusive call do not appear. Calls of active or inactive are those of the source. The calls were made as follows: active = hit-call score of the fitted dose curve at least 0.9, where 1 is the maximum; inconclusive = response in the unintended direction; inactive = score below 0.9.

Experiments:
[1] = biological target: human Peripheral-type Benzodiazepine Receptor (PBR), TSPO (gene 706) (UniProt P30536); assay: NVS_MP_hPBR: NovaScreen (NVS) Membrane Protein Assay for human Peripheral-type Benzodiazepine Receptor (PBR) (AID 2283331);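 also: hits reduce radioligand binding relative to DMSO baseline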
Sequence of human Peripheral-type Benzodiazepine Receptor (PBR), TSPO (gene 706) (P30536 whole entry, looked up): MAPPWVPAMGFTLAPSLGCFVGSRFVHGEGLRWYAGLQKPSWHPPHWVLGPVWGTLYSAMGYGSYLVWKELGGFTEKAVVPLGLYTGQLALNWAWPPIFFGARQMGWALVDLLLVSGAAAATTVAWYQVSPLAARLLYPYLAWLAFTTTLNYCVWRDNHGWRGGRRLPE
Summary of the method: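 Radioligand displacement on human colonic cell membranes, 1 h incubation; bound radioactivity by filtration and scintillation counting. Primary screen in duplicate at 25 uM single concentration, actives followed up in concentration series; loss of binding versus DMSO.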

[2] = biological target: rat Peripheral-type Benzodiazepine Receptor (PBR), Tspo (gene 24230) (UniProt P16257); assay: NVS_MP_rPBR: NovaScreen (NVS) Membrane Protein Assay for rat Peripheral-type Benzodiazepine Receptor (PBR) (AID 2283335)
Sequence of rat Peripheral-type Benzodiazepine Receptor (PBR), Tspo (gene 24230) (P16257 whole entry, looked up): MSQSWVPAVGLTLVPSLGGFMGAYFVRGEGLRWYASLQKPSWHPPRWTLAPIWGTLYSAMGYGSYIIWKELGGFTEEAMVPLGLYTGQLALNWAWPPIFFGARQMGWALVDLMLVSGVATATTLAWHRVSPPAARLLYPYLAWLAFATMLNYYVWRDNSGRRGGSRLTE
Summary of the method: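 Radioligand displacement, rat kidney membrane prep, 1 h exposure, filter-based scintillation read; DMSO baseline, loss-of-signal scored. Primary screen at 25 uM in duplicate, actives followed up in concentration series.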

[3] = biological target: rat Thyrotropin Releasing Hormone Receptor (TRH), Trhr (gene 25570) (UniProt Q01717); assay: NVS_GPCR_rTRH: NovaScreen (NVS) G Protein-Coupled Receptor Assay for rat Thyrotropin Releasing Hormone Receptor (TRH) (AID 2283329);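 also: hit means lower bound tracer signal versus DMSO baseline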
Sequence of rat Thyrotropin Releasing Hormone Receptor (TRH), Trhr (gene 25570) (Q01717 whole entry, looked up): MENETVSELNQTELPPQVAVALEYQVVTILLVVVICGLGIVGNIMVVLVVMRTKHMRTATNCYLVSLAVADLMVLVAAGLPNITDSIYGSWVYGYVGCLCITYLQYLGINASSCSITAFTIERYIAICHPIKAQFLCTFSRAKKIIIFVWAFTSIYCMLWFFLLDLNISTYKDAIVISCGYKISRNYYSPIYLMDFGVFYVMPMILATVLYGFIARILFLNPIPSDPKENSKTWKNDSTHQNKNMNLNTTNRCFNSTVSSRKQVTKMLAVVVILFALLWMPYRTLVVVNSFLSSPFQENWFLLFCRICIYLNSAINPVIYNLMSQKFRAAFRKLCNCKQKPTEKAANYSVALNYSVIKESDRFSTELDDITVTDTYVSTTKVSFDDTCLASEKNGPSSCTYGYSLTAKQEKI
Summary of the method: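 Competitive radioligand binding on rat forebrain membrane preparations, with filtration and scintillation readout after 4 h. Primary testing in duplicate at 25 uM; actives confirmed in concentration-response. DMSO defined baseline.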

[4] = biological target: Estrogen receptor beta (Homo sapiens) (UniProt Q92731); assay: OT_ER_ERbERb_0480: Odyssey Thera (OT) 8-hour HEK293T Protein-Complementation Assay for Estrogen Receptor-beta/-beta Homodimer (AID 2283357);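 also: active means signal gain over DMSO baseline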
Sequence of Estrogen receptor beta (Homo sapiens) (Q92731 whole entry, looked up, the tested form may be a part): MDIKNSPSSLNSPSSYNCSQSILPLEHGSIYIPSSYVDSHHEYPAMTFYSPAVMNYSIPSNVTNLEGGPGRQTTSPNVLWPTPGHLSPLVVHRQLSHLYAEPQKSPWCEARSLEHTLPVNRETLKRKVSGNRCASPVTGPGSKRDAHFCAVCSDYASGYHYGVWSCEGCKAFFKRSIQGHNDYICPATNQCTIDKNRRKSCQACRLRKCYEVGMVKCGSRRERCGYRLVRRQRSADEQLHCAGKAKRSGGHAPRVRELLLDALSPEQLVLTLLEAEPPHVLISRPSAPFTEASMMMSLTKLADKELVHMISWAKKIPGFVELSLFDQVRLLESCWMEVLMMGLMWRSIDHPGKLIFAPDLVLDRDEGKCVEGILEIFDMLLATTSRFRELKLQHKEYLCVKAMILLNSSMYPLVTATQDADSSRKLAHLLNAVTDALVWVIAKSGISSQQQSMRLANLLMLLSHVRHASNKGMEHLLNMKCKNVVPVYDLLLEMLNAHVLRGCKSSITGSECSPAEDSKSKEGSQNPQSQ
Summary of the method: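 Fluorescence intensity, nuclear for agonists and nuclear plus cytoplasmic for antagonists, was quantified by laser scanning cytometry versus vehicle after 8 h treatment. The cells were HEK293T stably carrying ER beta LBD fragment-complementation partners.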

[5] = biological target: bovine Estrogen Receptor (ER), ESR1 (gene 407238) (UniProt P49884); assay: NVS_NR_bER: NovaScreen (NVS) Nuclear Receptor Binding Assay for bovine Estrogen Receptor (ER) (AID 2283345);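 also: actives lower the bound radioligand count which means they displace the ER ligand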
Sequence of bovine Estrogen Receptor (ER), ESR1 (gene 407238) (P49884 whole entry, looked up): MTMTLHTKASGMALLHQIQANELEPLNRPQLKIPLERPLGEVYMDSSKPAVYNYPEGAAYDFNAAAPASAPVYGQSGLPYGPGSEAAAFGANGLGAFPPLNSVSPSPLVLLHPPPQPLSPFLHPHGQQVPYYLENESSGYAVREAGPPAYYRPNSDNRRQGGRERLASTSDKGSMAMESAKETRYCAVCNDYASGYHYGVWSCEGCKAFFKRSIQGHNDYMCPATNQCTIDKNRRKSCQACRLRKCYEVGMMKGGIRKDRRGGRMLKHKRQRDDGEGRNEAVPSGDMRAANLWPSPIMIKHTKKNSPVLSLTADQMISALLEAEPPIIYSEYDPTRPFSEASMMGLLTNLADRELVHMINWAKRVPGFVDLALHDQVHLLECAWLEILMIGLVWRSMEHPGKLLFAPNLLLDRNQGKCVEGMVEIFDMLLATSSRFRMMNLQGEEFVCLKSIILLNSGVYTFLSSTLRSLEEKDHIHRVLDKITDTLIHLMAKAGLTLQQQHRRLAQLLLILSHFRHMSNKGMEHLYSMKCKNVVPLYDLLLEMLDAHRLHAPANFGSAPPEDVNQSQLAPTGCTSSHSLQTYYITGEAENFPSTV
Summary of the method: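 Displacement of a radioligand from estrogen receptor in bovine uterine membrane preparations; scintillation signal taken at 18 hours, DMSO as baseline. Single-concentration duplicates (25 uM) preceded concentration-response follow-up of actives.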

[6] = biological target: Estrogen receptor (Homo sapiens) (UniProt P03372); assay: OT_ER_ERaERa_1440: Odyssey Thera (OT) 24-hour HEK293T Protein-Complementation Assay for Estrogen Receptor-alpha/-alpha Homodimer (AID 2283349);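 also: hits raise fluorescence above DMSO for agonists and antagonists alike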
Sequence of Estrogen receptor (Homo sapiens) (P03372 whole entry, looked up, the tested form may be a part): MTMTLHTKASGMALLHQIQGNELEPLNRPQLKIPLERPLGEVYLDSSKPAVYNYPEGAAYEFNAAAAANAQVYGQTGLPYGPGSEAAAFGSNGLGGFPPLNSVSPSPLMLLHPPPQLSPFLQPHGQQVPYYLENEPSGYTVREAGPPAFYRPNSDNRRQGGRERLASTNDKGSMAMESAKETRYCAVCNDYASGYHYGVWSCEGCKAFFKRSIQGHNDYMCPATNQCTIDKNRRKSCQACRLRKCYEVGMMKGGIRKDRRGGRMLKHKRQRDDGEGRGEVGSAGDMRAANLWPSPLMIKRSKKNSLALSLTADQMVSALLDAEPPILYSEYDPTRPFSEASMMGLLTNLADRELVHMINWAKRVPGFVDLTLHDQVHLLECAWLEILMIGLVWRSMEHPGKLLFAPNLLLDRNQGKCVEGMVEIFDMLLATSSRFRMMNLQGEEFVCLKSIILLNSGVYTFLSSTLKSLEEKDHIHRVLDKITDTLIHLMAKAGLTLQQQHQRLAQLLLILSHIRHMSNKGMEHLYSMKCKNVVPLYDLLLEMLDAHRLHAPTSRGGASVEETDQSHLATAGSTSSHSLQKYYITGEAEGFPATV
Summary of the method: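 HEK293T cells stably expressing the human ER alpha ligand-binding domain (aa 310-547) as a homodimer PCA were dosed for 24 hours. Fluorescence intensity was read by laser scanning cytometry, and gain of signal was fitted relative to DMSO vehicle.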

[7] = biological target: Estrogen receptor (Homo sapiens) (UniProt P03372); assay: OT_ER_ERaERa_0480: Odyssey Thera (OT) 8-hour HEK293T Protein-Complementation Assay for Estrogen Receptor-alpha/-alpha Homodimer (AID 2283351);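 also: rise in fluorescence from reassembled reporter fragments on ERα LBD homodimer in nucleus or whole cell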
Summary of the method: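 HEK293T cells stably expressing the human ERα ligand-binding domain (aa 310-547) as a homodimer PCA were dosed with compound for 8 h. Gain of fluorescence intensity versus DMSO vehicle was read by laser scanning cytometry.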

[8] = biological target: Estrogen receptor (Homo sapiens) + Estrogen receptor beta (Homo sapiens) (UniProt P03372+Q92731); assay: OT_ER_ERaERb_0480: Odyssey Thera (OT) 8-hour HEK293T Protein-Complementation Assay for Estrogen Receptor-alpha/-beta Heterodimer (AID 2283352)
Sequence of Estrogen receptor (Homo sapiens) + Estrogen receptor beta (Homo sapiens) (P03372 whole entry, looked up): as the sequence (P03372 whole entry, looked up, the tested form may be a part) above
Sequence of Estrogen receptor (Homo sapiens) + Estrogen receptor beta (Homo sapiens) (Q92731 whole entry, looked up): as the sequence (Q92731 whole entry, looked up, the tested form may be a part) above
Summary of the method: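 Compound added to HEK293T cells carrying split-reporter-tagged ER-alpha and ER-beta LBDs, incubated 8 hours, then imaged by laser scanning cytometer. Signal rise in nucleus, or nucleus and cytoplasm, over vehicle was fitted in the positive direction.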

[9] = biological target: human Constitutive Androstane Receptor (CAR), NR1I3 (gene 9970) (UniProt Q14994); assay: NVS_NR_hCAR_Antagonist: NovaScreen (NVS) Nuclear Receptor Binding Assay for human Constitutive Androstane Receptor Antagonism (CAR) (AID 2283344)
Summary of the method: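 Cell-free TR-FRET binding read 1 h after dosing, antagonist mode; loss of signal versus DMSO baseline. Primary screen in duplicate at a single 25 uM; actives retested in concentration series.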

[10] = biological target: rat Mineralocorticoid Receptor (MR), Nr3c2 (gene 25672) (UniProt P22199); assay: NVS_NR_rMR: NovaScreen (NVS) Nuclear Receptor Binding Assay for rat Mineralocorticoid Receptor (MR) (AID 2283355)
Summary of the method: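 Cell-free radioligand binding to mineralocorticoid receptor from adrenalectomized rat brain supernatant, scintillation counting after 24 h. Primary screen in duplicate at 25 uM; actives retested in concentration series. Loss of specific binding versus DMSO.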

[11] = biological target: chimpanzee Androgen Receptor (AR), AR (gene 747460) (UniProt O97775); assay: NVS_NR_cAR: NovaScreen (NVS) Nuclear Receptor Binding Assay for chimpanzee Androgen Receptor (AR) (AID 2283346);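 also: radioligand displacement from AR measured by scintillation counting in a cell-free assay; a loss of bound radioligand signal versus DMSO counts as binding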
Sequence of chimpanzee Androgen Receptor (AR), AR (gene 747460) (O97775 whole entry, looked up): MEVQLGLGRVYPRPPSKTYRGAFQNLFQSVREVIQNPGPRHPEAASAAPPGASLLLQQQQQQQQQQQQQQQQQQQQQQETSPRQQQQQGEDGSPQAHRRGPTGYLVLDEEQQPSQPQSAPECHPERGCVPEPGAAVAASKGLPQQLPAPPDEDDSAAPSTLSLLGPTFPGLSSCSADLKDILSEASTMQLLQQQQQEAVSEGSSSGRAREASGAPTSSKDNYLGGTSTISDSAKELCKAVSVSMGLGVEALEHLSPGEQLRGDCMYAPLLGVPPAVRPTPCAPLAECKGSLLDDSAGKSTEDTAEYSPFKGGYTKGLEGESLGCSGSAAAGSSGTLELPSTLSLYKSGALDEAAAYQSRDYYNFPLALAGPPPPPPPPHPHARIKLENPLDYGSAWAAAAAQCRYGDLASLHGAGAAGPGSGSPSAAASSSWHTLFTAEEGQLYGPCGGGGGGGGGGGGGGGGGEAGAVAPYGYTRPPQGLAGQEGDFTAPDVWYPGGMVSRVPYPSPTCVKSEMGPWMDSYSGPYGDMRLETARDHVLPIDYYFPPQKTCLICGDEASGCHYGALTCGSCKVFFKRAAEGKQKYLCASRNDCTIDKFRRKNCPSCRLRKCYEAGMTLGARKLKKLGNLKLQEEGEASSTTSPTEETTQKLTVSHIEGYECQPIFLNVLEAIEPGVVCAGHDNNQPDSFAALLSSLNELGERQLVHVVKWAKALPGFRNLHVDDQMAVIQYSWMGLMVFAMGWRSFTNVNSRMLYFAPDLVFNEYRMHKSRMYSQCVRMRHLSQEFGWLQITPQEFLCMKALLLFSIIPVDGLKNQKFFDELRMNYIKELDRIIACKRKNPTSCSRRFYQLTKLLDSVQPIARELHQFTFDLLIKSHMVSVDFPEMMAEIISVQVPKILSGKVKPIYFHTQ
Summary of the method: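 Radioligand binding to chimpanzee AR expressed in Sf9/Sf21 cells, cell-free, measured 72 h after dosing by lysate-based scintillation counting. Loss of signal vs DMSO; initial duplicate screen at 25 uM, actives retested in concentration series.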

[12] = biological target: Estrogen receptor (Homo sapiens) (UniProt P03372); assay: NVS_NR_hER: NovaScreen (NVS) Nuclear Receptor Binding Assay for human Estrogen Receptor (ER) (AID 2283348)
Summary of the method: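 Radioligand competitive displacement binding to estrogen receptor from MCF7 extract, cell-free; 18 h after dosing, scintillation read-out. Primary screen in duplicate at 25 uM; actives followed up in concentration series; loss of signal vs DMSO.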

[13] = biological target: Androgen Receptor/SRC-1 Co-activator, AR (gene 367) (UniProt P10275); assay: OT_AR_ARSRC1_0960: Odyssey Thera (OT) 16-hour HEK293T Protein-Complementation Assay for Androgen Receptor/SRC-1 Co-activator (AID 2283353);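 also: actives raise the signal above DMSO so potency reflects increased AR and SRC-1 complex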
Summary of the method: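 HEK293T cells stably expressing AR and SRC-1 fused to split Venus YFP fragments via (Gly4Ser)2 linkers were dosed for 16 h. Nuclear/cytoplasmic fluorescence ratio at 488 nm, ≥400 cells per image, fitted for gain of signal versus DMSO.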

[14] = biological target: Androgen Receptor/SRC-1 Co-activator, AR (gene 367) (UniProt P10275); assay: OT_AR_ARSRC1_0480: Odyssey Thera (OT) 8-hour HEK293T Protein-Complementation Assay for Androgen Receptor/SRC-1 Co-activator (AID 2283354);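 also: hits raise the complementation signal above DMSO so AC50 marks enhancers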
Summary of the method: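 HEK293T cells stably expressing AR and SRC-1 fused to Venus YFP fragments, imaged 8 h after dosing. Complementation fluorescence scored as nuclear/cytoplasmic ratio at 488 nm in at least 400 cells per image; gain fitted versus DMSO.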

[15] = biological target: Retinoic acid receptor alpha (Homo sapiens) (UniProt P10276); assay: NVS_NR_hRAR_Antagonist: NovaScreen (NVS) Nuclear Receptor Binding Assay for human Retinoic Acid Alpha Receptor Antagonism (RAR) (AID 2283358)
Sequence of Retinoic acid receptor alpha (Homo sapiens) (P10276 whole entry, looked up): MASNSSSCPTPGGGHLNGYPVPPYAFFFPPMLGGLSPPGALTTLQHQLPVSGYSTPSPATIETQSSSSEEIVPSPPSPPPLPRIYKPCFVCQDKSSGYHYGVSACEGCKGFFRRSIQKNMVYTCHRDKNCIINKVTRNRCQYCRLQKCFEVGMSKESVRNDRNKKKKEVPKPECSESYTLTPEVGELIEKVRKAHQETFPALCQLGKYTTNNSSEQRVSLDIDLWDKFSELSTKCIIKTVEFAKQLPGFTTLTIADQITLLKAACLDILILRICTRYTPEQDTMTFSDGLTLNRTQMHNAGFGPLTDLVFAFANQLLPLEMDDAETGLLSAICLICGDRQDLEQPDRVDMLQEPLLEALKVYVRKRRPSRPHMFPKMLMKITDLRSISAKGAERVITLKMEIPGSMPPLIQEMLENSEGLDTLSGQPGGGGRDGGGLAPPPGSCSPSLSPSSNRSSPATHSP
Summary of the method: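 Cell-free TR-FRET binding assay with extracted human RARalpha in antagonist mode, read 2 h after dosing. Loss of signal was fitted relative to DMSO; the primary screen used 25 uM in duplicate, with concentration series on follow-up.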

[16] = biological target: human Androgen Receptor (AR), AR (gene 367) (UniProt P10275); assay: NVS_NR_hAR: NovaScreen (NVS) Nuclear Receptor Binding Assay for human Androgen Receptor (AR) (AID 2283332)
Summary of the method: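 LnCAP cell-free extract; radioligand displacement read by scintillation counting after 20 h. Primary screen single concentration 25 uM in duplicate, actives then run as concentration series; loss-of-signal fitted relative to DMSO baseline.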

Measured: AC50

CCOP(=S)(OCC)SCS(=O)(=O)C(C)(C)C
active: [1] 12.9 µM | [2] 2.02 µM

CN(N=O)C(N)=O
inactive: [3] | [4]

CC(O)(CS(=O)(=O)c1ccc(F)cc1)C(=O)Nc1ccc(C#N)c(C(F)(F)F)c1 (centres undefined)
inactive: [3] | [5] | [6] | [7] | [8] | [4]

Cc1ccccc1OP(=O)(Oc1ccccc1C)Oc1ccccc1C
active: [1] 0.8 µM | [2] 17.1 µM

Clc1cccc(Cl)c1
inactive: [1] | [9] | [10] | [4]

O=[N+]([O-])c1ccc(Cl)c([N+](=O)[O-])c1
inactive: [3] | [5] | [12] | [7]
active: [11] 11.9 µM | [13] 9.86 µM | [14] 15 µM

CCC[CH2][Sn]([Cl])([Cl])[CH2]CCC
active: [11] 19.6 µM
inactive: [3] | [12] | [6] | [7] | [8] | [4] | [15]

O=c1nc(O)n(Cl)c(=O)n1Cl
inactive: [3]

O=C(CCl)Nc1ccccc1
active: [13] 28.2 µM | [14] 59.5 µM
inactive: [3] | [5] | [11] | [6] | [7]

CNC(=O)O/N=C/C(C)(C)S(C)(=O)=O
inactive: [3] | [6] | [7] | [8] | [13] | [4]

COCC(=O)N(c1c(C)cccc1C)[C@H](C)C(=O)OC
inactive: [1]

CC(=Cc1ccccc1)[N+](=O)[O-]
active: [13] 16.7 µM | [14] 18 µM
inactive: [3] | [12] | [6] | [7] | [8] | [4]

O=C1C=CC(=O)c2ccccc21
active: [16] 33.9 µM

CCOCn1c(-c2ccc(Cl)cc2)c(C#N)c(Br)c1C(F)(F)F
inactive: [3] | [5] | [12] | [7]
active: [1] 0.368 µM | [6] 12.4 µM | [8] 16.9 µM | [4] 17.3 µM

CC(C)N(C(=O)CCl)c1ccccc1
active: [1] 7.59 µM and 7.28 µM | [2] 3.16 µM and 407 nM | [13] 45.7 µM
inactive: [3] | [12] | [6] | [7] | [8] | [14] | [4]

CCOC(=O)CCN(SN(C)C(=O)Oc1cccc2c1OC(C)(C)C2)C(C)C
active: [1] 5.06 µM | [2] 4.91 µM

[Cl][Sn]([c]1ccccc1)([c]1ccccc1)[c]1ccccc1
active: [16] 0.746 µM
inactive: [11]

COc1nn(C(=O)NS(=O)(=O)c2ccccc2OC(F)(F)F)c(=O)n1C
inactive: [3] | [4]

O=S1(=O)OC(c2cc(Br)c(O)c(Br)c2)(c2cc(Br)c(O)c(Br)c2)c2ccccc21
inactive: [3] | [12] | [6] | [7] | [13] | [14]
active: [1] 5.29 µM | [11] 18.1 µM | [8] 15.2 µM | [4] 46.5 µM

CCOP(=O)(OCC)OC(=CCl)c1ccc(Cl)cc1Cl
active: [1] 2.12 µM | [2] 1.65 µM
inactive: [5] | [10]

CCCCOP(=O)(CCCC)OCCCC
active: [1] 6.98 µM | [2] 1.62 µM

O=C(CBr)c1ccc(O)cc1
inactive: [3] | [4]

COC(=O)Nc1cccc(OC(=O)Nc2cccc(C)c2)c1
inactive: [4]
active: [1] 0.323 µM
